# Screens deposited in PubChem by National Center for Advancing Translational Sciences (NCATS).
# Compounds with a hit are over-represented: about 0.47% of the library has one in this group of screens.
# Mm-Cpn inhibitor: inhibitors of Methanococcus maripaludis chaperonin TRiC (MmCpn); purified Mm-Cpn ATPase, ADP Transcreener TR-FRET; Potency, µM (highest dose often 76.9 µM), without a hit: top-dose activity, negative = inhibition, hits mostly inhibitors; AID 504842; 0.031% of 330,000 active; further: potency means the concentration at half of the fitted maximal effect; on the % scale 0 is the no-effect control and ±100 the full control effect; nearly all actives have a fitted effect of over 80% in size
#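 ATPase read-out: TR-FRET ADP immunoassay (anti-ADP Eu cryptate vs ADP-d2), ex 320 nm, em 590/665 nm; signal drops as ADP forms. Enzyme 25 nM, ATP 10 uM, 30 min at 37°C after 10 min compound preincubation.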
# CCT modulator: modulators of cytosolic chaperonin (CCT/TRiC) activity. purified chaperonin ATPase assay, HTRF ADP detection, 30 min. activity change, % (concentration not given with the values), hits read low. 0.3% of 360,000 active. AID 651819; in the data active means activity change below about -30%; further: on the % scale 0 is the no-effect control and ±100 the full control effect
#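 TRiC at 40 or 20 nM final (batch-dependent) in 30 mM Tris pH 7.4, 100 mM KCl, 5 mM MgCl2, 1 mM DTT, with compound at single 76 uM and 10 uM ATP, 30 min at 37 deg C. ADP detected by HTRF Transcreener, 665/615 ratio.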
# Apoferritin bind: binds horse apoferritin like a general anesthetic | P02791 | apoferritin/1-aminoanthracene competitive binding, fluorescence | Potency, µM (titrated, usually from 77.5 µM), for the others: top-dose activity change, negative = displacement, most hits filed as inhibitors | 0.074% of 350,000 active; further: potency means the concentration at half of the fitted maximal effect; on the % scale 0 is the no-effect control and ±100 the full control effect; nearly all actives have a fitted effect of over 20% in size
# Target sequence (P02791 2-175 limits assumed): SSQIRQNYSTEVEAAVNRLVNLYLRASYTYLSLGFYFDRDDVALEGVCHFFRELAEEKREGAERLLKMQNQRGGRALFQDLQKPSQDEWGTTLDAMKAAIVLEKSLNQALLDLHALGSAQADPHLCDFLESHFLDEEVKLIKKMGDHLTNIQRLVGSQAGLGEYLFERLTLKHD
#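 10 uM apoferritin + 50% sat. 1-AMA, PBS; cpd 10 min RT; Ex380/Em535 endpoint; normalized to free probe vs complex; 4-param Hill fit; propofol titration as pos. ctrl.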
# AT treatment: potential ataxia-telangiectasia treatment | Potency, µM (doses to about 57.5 µM), for the others: top-dose activation, most hits filed as activators | 0.19% of 320,000 active | F2112 A-T fibroblasts, KAP-1 phosphorylation AlphaLISA; neocarzinostatin DNA damage 30 min before lysis; further: potency means the concentration at half of the fitted maximal effect; % of control where 0% means no effect; nearly all actives have a fitted effect of over 45% in size
#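 hTERT-immortalized A-T patient fibroblasts (F2112), 500 cells/well in OPTI-MEM, 1% FBS, got compounds for 60 min, then NCS for 30 min at 37C. Lysates were then assayed for phospho-KAP-1 by AlphaLISA (anti-pKAP1 donor, anti-KAP1 acceptor beads), 6 hr at 25C.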
# * marks the source's active call; other numbers are inactive results; ? = inconclusive; . = not tested or not shown; [ ] = dose if it differs, or a comment. Unless noted, the call rests on the fitted dose curve; in most records, active means well fitted curve in the direction sought with a large enough effect; inconclusive means small, poorly fitted or top-dose-only effect, or another doubt; inactive means no such curve, though single readings can be large; an effect the other way counts as inactive or inconclusive.
SMILES,Mm-Cpn inhibitor,CCT modulator,Apoferritin bind,AT treatment
Cc1ccccc1C(=O)NCc1ccc2c(c1)CCN2C(=O)c1ccc(F)cc1,.,.,-20%,.
Nc1cccc2c1C(=O)N(Cc1cccc(Cl)c1)C2=O,3%,0,429%,25%
CCNS(=O)(=O)c1ccc(NC(=S)NCc2ccco2)cc1,2%,-2,-6%,1%
Cn1c(OCC2CCCO2)nc2cc(-c3ccccc3)sc2c1=O (stereo unspecified),.,-48*,.,.
COc1ccc(C(=O)Nc2cccc(/C=C/c3nc4ccccc4c(=O)[nH]3)c2)cc1,0%,-2,0%,20µM*
COCCN1C=C(C(=O)OC)C(c2ccc(Cl)cc2)C(C(=O)OC)=C1,-3%,-2,489%,28%
N#Cc1cccc(C(=O)OCC(=O)NC(=O)NC2CCCCC2)c1,0%,-42*,.,4%
c1csc(CNc2nc(-c3cccs3)nc3ccccc23)c1,-17%,-1,6%,8%
COc1ccc(CCNC(=O)C(=O)NCC2CCCN2S(=O)(=O)c2ccccc2)cc1OC (stereo unspecified),0%,-3,.,-6%
Cn1cc([N+](=O)[O-])c(C(=O)Nc2ccc(C3CCCCC3)cc2)n1,5%,-1,7.9µM*,-2%
Cc1nc2ccccc2nc1-c1ccc([N+](=O)[O-])cc1,.,1,.,.
O=C(COC(=O)c1ccc(F)cc1Cl)NC1CC1,.,-50*,.,.
Clc1ccccc1Cn1nnc(-c2cccs2)n1,0%,0,-17%,9%
Cc1cc(C(=O)CSc2cccc[n+]2[O-])c(C)n1-c1ccc(Br)cc1,0%,.,-22%,-1%
Cc1oc2ncnc(N3CCOCC3)c2c1C(=O)NCc1ccccc1,.,.,-12%,.
CCSc1nc2ccccc2n1C(=O)/C=C\c1ccc(OC)c(OC)c1,-18%,-8,-13%,18µM*
CC(C)C(O)(C#CCN1CCCCCC1)c1ccccc1 (stereo unspecified),-3%,-38*,-13%,11%
CCC(=O)N1CCc2cc(Br)cc(S(=O)(=O)N3CCCC(C(=O)Nc4cccc(Cl)c4C)C3)c21 (stereo unspecified),.,.,-8%,.
CCOC(=O)c1c(C2COc3ccccc3O2)csc1N (stereo unspecified),1%,-41*,?,.
C#CCn1c(=O)c2c(nc(/C=C/c3cccc(OC)c3)n2C)n(CCCOP(=O)(O)O)c1=O,.,.,18%,.
CC(C)(C)CC(=O)Nc1ccc(Nc2ccccc2)cc1,0%,0,8.9µM*,-2%
Cc1cc(C(=O)Nc2cccc3c2O[C@@H](CN(C)S(=O)(=O)c2ccccc2)[C@H](C)CN([C@@H](C)CO)C3=O)n(C)n1,-1%,-3,.,1%
CCCn1c2ccccc2c2cnn(CC(=O)Nc3cc(OC)c(OC)c(OC)c3)c(=O)c21,.,.,6%,.
O=C(O)CCC(=O)NN1C(=O)c2ccccc2NC1c1ccco1 (stereo unspecified),3%,-3,4%,0.79µM*
O=C(C1CCC1)N1CCc2cc(S(=O)(=O)NCc3ccc(F)cc3)ccc21,.,.,-13%,.
SMILES,Mm-Cpn inhibitor,CCT modulator,Apoferritin bind,AT treatment
COc1ccc(OC)c(/C=C(\C)C(=O)c2c(C)cc(C)[nH]c2=O)c1,.,-42*,.,.
O=[N+]([O-])c1ccc(-c2cnc3ccccc3n2)cc1,-1%,-38*,-6%,-18%
CC1CCCN(C(=O)COc2ccc(Nc3ccccc3)cc2)C1 (stereo unspecified),-3%,0,18µM*,-3%
O=C(Nc1ccc(Cl)c(Cl)c1)c1csc(-c2ccccc2)n1,-4%,-1,-3%,6%
O=C(CCCn1c(=O)c2cccn2c2ccccc21)Nc1cccc(Cl)c1,.,.,-10%,.
Cc1cc(C(=O)NCc2cccnc2)no1,0%,-31*,-9%,-18%
COC(CNC(=O)C1CCN(S(=O)(=O)c2cccc3nsnc23)CC1)OC,-18%,-75*,-4%,-8%
COCCCNc1oc(/C=C/c2ccccc2)nc1C#N,-17%,-1,454%,16µM*
CC(=O)c1cccc(NC(=O)c2cnn(-c3cccc(C)c3)c2-n2cccc2)c1,.,.,-8%,.
CC(NC(=O)Cn1ccsc1=N)C12CC3CC(CC(C3)C1)C2 (stereo unspecified),2%,2,-22%,4%
CS(=O)(=O)N1N=C(c2ccc3nccnc3c2)CC1c1ccccc1 (stereo unspecified),?,-88*,-17%,12%
COc1ccc2c(CN3CCN(C(C)=O)CC3)cc(=O)oc2c1,.,0,.,.
COc1ccc(C2C3=C(CCCC3=O)Nc3nc(SCc4ccccc4)nn32)cc1OC (stereo unspecified),-4%,-31*,-1%,4%
CCCCC/C=C\C/C=C\CCCCCCCC(=O)NCC(=O)O,.,.,-3%,.
O=C(Nc1cc(S(=O)(=O)N2CCOCC2)ccc1N1CCCCC1)c1ccccc1Br,?,-33*,.,19%
CCN1C(=O)[C@H]2[C@@H](c3ccc(-c4cccc(Cl)c4)cc3)N[C@@](CC(C)C)(C(=O)OC)[C@H]2C1=O,0%,-2,.,-8%
O=C(Cc1ccccc1)N1CCc2ccccc21,2%,-1,8.9µM*,17%
O=C(CSc1nnc(SCc2cccc3ccccc23)s1)c1ccc2c(c1)OCO2,45µM*,-27,?,-4%
CC(=O)n1c2ccccc2c2ccccc21,4%,1,-13%,-3%
CC1CCN(c2nc3ccccc3nc2C(F)(F)F)CC1,.,.,1%,.
O=C(O)CCC(=O)Nc1ccc(NC(=O)c2ccc(Cl)cc2Cl)c(Cl)c1,-11%,-135*,-5%,6%
Cc1c(CCC(=O)NCCCCCC(=O)O)c(=O)oc2cc3occ(-c4ccccc4)c3cc12,1%,1,-5%,8.9µM*
COc1ccc(CNC(=O)CN2C(=O)CSc3ccc(S(=O)(=O)N4CCOCC4)cc32)c(OC)c1,1%,-1,-10%,7.1µM*
COc1ccc(-c2nnc(NC(=O)C3CC3)o2)cc1,2%,1,-5%,0%
Cc1cc(C(=O)Nc2cccc3c2O[C@@H](CN(C)S(C)(=O)=O)[C@H](C)CN([C@@H](C)CO)C3=O)n(C)n1,-1%,-32*,.,0%
CCc1ccc(-n2nc(C)c3c(C)cc(=O)n(CC(=O)NCc4ccc(C)cc4)c32)cc1,.,.,4%,.
COc1ccc(C(=O)Nc2ccc(S(=O)(=O)Nc3onc(C)c3C)cc2)c(OC)c1,3%,-35*,-3%,-2%
Cc1ccc2oc3c(c(=O)c2c1)C(c1ccc(O)cc1)N(c1nc(C)c(C)s1)C3=O (stereo unspecified),.,.,-9%,.
Nc1ccc(Nc2ccccc2)c(Cl)c1,-3%,-1,7.9µM*,-5%
